# FBPA Giardia inh = blocks Giardia fructose-bisphosphate aldolase activity; A8B2U2; purified Giardia FBPA; Potency, µM (titrated, usually from 59.6 µM), without a hit: top-dose activity, negative = inhibition, usual class: inhibitors; hit rate 0.71% among 290,000; AID 2451; also: potency is read from the fitted curve at half-maximal effect; % is scaled to controls: 0 for no effect and ±100 for the full control effect; nearly all actives have a fitted effect of over 55% in size
# Target sequence (A8B2U2 whole entry, looked up): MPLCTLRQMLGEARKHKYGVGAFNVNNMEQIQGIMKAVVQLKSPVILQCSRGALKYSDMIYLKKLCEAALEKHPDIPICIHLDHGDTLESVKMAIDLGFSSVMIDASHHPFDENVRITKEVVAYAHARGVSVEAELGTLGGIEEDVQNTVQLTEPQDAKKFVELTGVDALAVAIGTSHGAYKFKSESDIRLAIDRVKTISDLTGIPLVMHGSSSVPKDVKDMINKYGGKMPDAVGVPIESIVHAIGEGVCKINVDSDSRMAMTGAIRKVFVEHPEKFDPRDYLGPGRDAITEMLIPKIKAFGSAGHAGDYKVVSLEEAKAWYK
#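 40 nM FBPA preincubated 10 min at RT with compound (up to 57.5 uM final), then substrate plus GAPDH/TPI/NAD/arsenate coupling and diaphorase/resazurin added. Fluorescence read after 20 min at RT, 525/598 nm.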
# RE007 growth inh = less growth of the S. pombe RE007 Vpr strain. S. pombe RE007 Vpr strain, BacTiter-Glo ATP luminescence, 24 h. hit rate 0.21% among 360,000. Potency, µM (titrated, usually from 92.2 µM), inactives show at the highest dose activity change, negative = less growth, usual class: inhibitors; active = well fitted falling curve with a large enough effect; inconclusive = small, poorly fitted or top-dose-only effect; inactive = no such curve, though single readings can be large or run the other way; also: potency is read from the fitted curve at half-maximal effect; % is scaled to controls: 0 for no effect and ±100 for the full control effect; nearly all actives have a fitted effect of over 50% in size
#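 Fission yeast strain RE007, carrying one chromosomally integrated HIV-1 vpr copy, was seeded at OD 0.01 in PMG+AL medium with 23 nL pinned compound. After 24 h at 30 °C and 99% humidity, viability was read by BacTiter-Glo luminescence.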
# Shiga toxin inh = inhibitors of Shiga toxin in Vero cells | inhibition, % at 38.7 µM | Vero cells, Shiga toxin protein synthesis inhibition reporter | hit rate 9.2% among 290,000; in the data active = inhibition mostly above about 28%, no sharp cut-off; inactive = mostly below about 43%; also: 0% is about no effect
# LmPK inhibitor = blocks Leishmania mexicana pyruvate kinase activity; Q27686; purified LmPK, Kinase-Glo ATP luminescence, 1 h; Potency, µM (doses to about 57.5 µM), for the others: top-dose activity change, negative = inhibition, usual class: inhibitors; hit rate 0.37% among 290,000; AID 1721; also: potency is read from the fitted curve at half-maximal effect; % is scaled to controls: 0 for no effect and ±100 for the full control effect
#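 0.1 nM LmPK, 0.5 mM PEP, 0.1 mM ADP; 50 mM imidazole pH 7.2, 7 mM MgCl2, 50 mM KCl; 1 h RT. Kinase-Glo luminescence readout, normalized to no-enzyme (full inhibition) and uninhibited wells.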
# TbPYK inhibitor = T. brucei pyruvate kinase inhibition. AID 624173. hit rate 0.12% among 410,000. TbPYK enzyme, Kinase-Glo Plus ATP luminescence, 45 min. Q57TT1. Potency, µM (doses to about 76.8 µM), inactives show top-dose activity, negative = inhibition, hits mostly inhibitors; also: potency is read from the fitted curve at half-maximal effect; % is scaled to controls: 0 for no effect and ±100 for the full control effect; nearly all actives have a fitted effect of over 50% in size
#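 Luminescent Kinase-Glo Plus end-point after 45 min room-temperature reaction of T. brucei pyruvate kinase started with 130 uM ADP (final). Buffer TEA 50 mM pH 7.2 with KCl, MgCl2, BSA, Tween-20; titration-based qHTS with fitted concentration-effect curves.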
# CHX counter = affects cycloheximide protein synthesis inhibition readout, counter-screen. cell reporter, cycloheximide protein synthesis inhibition counterscreen. max response, %. hit rate 12% among 300,000. AID 2314; in the data active = max response mostly above about 13%, no sharp cut-off; inactive = mostly below about 14%; also: read at 38.3 µM for the half of the compounds with a filed dose; 0% is about no effect
# Numbers without * were called inactive; ? = inconclusive; / = no result shown; + = active, no number; [ ] = dose if it differs, or a comment. Many of the other results were omitted from the sample, so hits are more common in it than they were. Unless noted, calls follow the shape of the dose curve; as a rule, active = well fitted curve in the direction sought with a large enough effect; inconclusive = small, poorly fitted or top-dose-only effect, or another doubt; inactive = no such curve, though single readings can be large; an effect the other way counts as inactive or inconclusive.
SMILES,FBPA Giardia inh,RE007 growth inh,Shiga toxin inh,LmPK inhibitor,TbPYK inhibitor,CHX counter
Cc1ccc(NC(=O)c2[nH]cnc2C(=O)NN)cc1,6.3%,-1.3%,71.2*,-8.4%,-4.0%,25.7*
COc1cc(Cl)ccc1OCc1cc(C(=O)N2CCCCC2c2cccnc2)no1 (centres undefined),-11.1%,-7.7%,31.7,7.2%,-6.1%,17.1*
COc1cc(SC)ccc1C(=O)Nc1cccc(C)n1,-15.5%,-12.7%,83.8*,-11.4%,0.7%,33.1*
Clc1ccc(-c2noc(/C=C/c3ccccc3)n2)cc1,3.0%,-8.1%,-2.8,-1.6%,-0.1%,8.9
COc1ccccc1-c1nc(SCC(=O)c2ccccc2)n[nH]1,/,/,/,/,0.9%,/
O=C(CNC(=O)c1ccccc1)OC1CCCCC1,6.1%,22.5%,56.4*,-8.9%,7.8%,34.7*
Nc1nnc(-c2ccccc2[N+](=O)[O-])o1,0.9%,5.3%,-8.9,-12.3%,-3.3%,-1.5
CCOC(=O)c1cnc2c(N=Nc3ccccc3)c(N)nn2c1N,0.8%,8.5%,47.8,4.1%,0.9%,40.9*
COc1ccc(CN(C)c2ccc(-c3nc(C)no3)cc2[N+](=O)[O-])cc1,/,/,/,/,5.1%,/
O=C(Cc1ccc(NC(=O)N2CCSc3ncccc32)cc1)NCCc1ccccc1,/,/,/,/,5.2%[15.4 µM],/
Cc1cc(C)n2nc(C(=O)Nc3ccc4c(c3)OCO4)cc2n1,?,15.2%,70.1*,-9.0%,-12.7%,34.0*
CCCCOc1cccc(C(=O)Nc2cc3nn(-c4ccc(F)cc4)nc3cc2C)c1,/,/,/,/,-1.7%,/
Cc1cc2c(cc1C)-c1nnnn1C(C)(C)C2,3.0%,0.4%,59.0*,-3.0%,-7.5%,16.7
COc1ccc(/C=N/Nc2nncc3ccccc23)cc1,-1.1%,-18.0%,9.1,11.2µM*,?,25.3*
FC1(F)C(F)(F)C(F)(F)C2(F)C(F)(F)C(F)(F)C(F)(F)C(F)(F)C2(F)C1(F)F (centres undefined),/,/,/,/,-3.3%,/
CC(C)S(=O)(=O)c1ccc(C(=O)Nc2ccc(F)cc2F)cn1,0.3%,5.3%,-3.7,-3.8%,-1.2%,-2.3
CCOC(=O)c1ccc2nc3c(cc2c1)CCS3,5.3%,-9.4%,71.3*,-2.0%,-7.5%,47.6*
COCCCNCCOc1ccc(C(C)(C)c2ccccc2)cc1,-14.3%,5.1%,-11.3,-1.0%,26.0%,-7.6
Cc1c(Br)c(C(=O)NNC(=O)c2ccc(C(C)(C)C)cc2)nn1C,5.9%,-5.9%,33.2,3.8%,-1.9%,27.0*
O=C(NCc1nc2ccccc2[nH]1)C1=C[C@@H](C2CCCCC2)C[C@@H](OCc2ccc(CO)cc2)O1,-1.3%,-9.3%,46.4*,4.7%,1.4%,11.1
N#C/C(C(=O)c1ccccc1)=C1/CCCCCN1,9.8%,28.2µM*,93.7*,-17.7%,-0.1%,44.5*
Cc1ccnc(NC(=O)Nc2cccc(F)c2)n1,4.2%,5.0%,79.2*,-27.0%,2.5%,28.4*
COC(=O)C1CCN(C(=O)C2CCN(C(=O)[C@@H](NS(=O)(=O)c3ccc(C)cc3)C(C)C)CC2)CC1,15.5%,9.6%,4.3,-11.3%,-3.0%,-1.4
C[C@@H]1C[C@@H]2[C@H]([C@H]3C=C(COC(=O)c4ccccc4)[C@@H](O)[C@]4(O)[C@@H](O)C(OC(=O)c5ccccc5)=C[C@@]14C3=O)C2(C)C,-6.7%,/,23.7*,/,/,17.5
CCN(Cc1ccccc1)C(=O)Cn1c(=O)n(-c2cccc(C)c2)c(=O)c2c1c1cc(C)ccc1n2C,/,/,/,/,4.3%,/
CCC(=O)OC1(C)C(=O)C=C2C=C(CCCNC(=O)OC(C)(C)C)OC=C2C1=O (centres undefined),-8.6%,/,/,/,/,/
FC(F)C(F)(F)C(F)(F)C(F)(F)c1cc(-c2ccccc2)n[nH]1,-5.2%,?,72.9,7.5%,0.2%,22.2*
CCOc1ccc(-c2csc3nc[nH]c(=O)c23)cc1,8.0%,9.4%,109.6*,-0.2%,-5.3%,29.6*
Cc1cc(C(=O)N2CCc3ccccc3C2)no1,/,14.2%,13.0,-2.3%,-5.9%,18.9*
COc1ccccc1C(=O)O/N=C(\N)c1ccccc1Cl,-8.2%,-14.8%,118.8*,-2.8%,-1.5%,54.7*
